In PubChem BioAssay:

Test: E. coli acrAB mutant growth effects, primary screen, E. coli filamentation inducers, strain DRC39, OD650, 24 h (AID 1178);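 further: growth measured as culture turbidity by optical density at 650 nm; test concentration not given here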
Conditions: higher = more signal, called active from +8 up or from −8 down

z-score, inactive:
CCCCC(O)C1C=CC2C(=O)N(C)C(=O)C2N1Nc1ccccc1 (stereo not given) -0.867
O=C1C2C=CC(C(O)c3cccs3)N(Nc3ccccc3)C2C(=O)N1c1ccccc1 (stereo not given) 0.0187
COC(=O)[C@@]1(Cc2ccccc2)[C@@H]2[C@@H](CC(=O)[C@H]2CC(=O)C(=O)N(C)C)CN1C(=O)c1ccccc1 -0.49
CC=CC(O)C1C=CC2C(=O)N(C)C(=O)C2N1NC(=O)OC(C)(C)C (stereo not given) -0.447
CN(C)C(=O)[C@]1(Cc2ccccc2)N=C(c2ccc(OCCCO)cc2)O[C@@H]1c1ccccc1 -0.809
C=CCC(OC(C)=O)[C@@H]1[C@@H](N(Cc2cccc3ccccc23)C(=O)c2ccc(-c3ccccc3)cc2)c2cc(OCCCO)ccc2N1C(=O)c1ccc2ccccc2n1 (stereo not given in full) -0.267
C=CCC(OC(C)=O)[C@@H]1[C@@H](N(Cc2ccc(-c3ccccc3)cc2)C(=O)c2ccc(-c3ccccc3)cc2)c2cc(OCCCO)ccc2N1C(=O)c1ccc2ccccc2n1 (stereo not given in full) 0.348
NC(=O)NCC#Cc1ccc2c(c1)[C@]1(C(=O)N2)[C@H](C(=O)N2CCCCCCC2)[C@H]2C(=O)O[C@H](c3ccccc3)[C@H](c3ccccc3)N2[C@@H]1c1ccc(O)cc1 0.271
C=CCC(OC(C)=O)[C@@H]1[C@@H](N(Cc2ccc(-c3cccc(C(F)(F)F)c3)o2)C(=O)Cc2ccc(F)cc2)c2cc(OCCCO)ccc2N1C(=O)c1ccc2ccccc2c1 (stereo not given in full) 0.227
O=C1C2C=CC(C(O)c3ccc([N+](=O)[O-])cc3)N(Nc3ccccc3)C2C(=O)N1c1ccccc1 (stereo not given) -0.46
